This note sets out measurements from PubChem BioAssay (NCATS).

In assay [1] the target is Cytochrome P450 2C9 (Homo sapiens) (UniProt P11712). The assay can be described thus: Cytochrome P450 family 2 subfamily C member 9 (CYP2C9) small molecule antagonists: luciferase biochemical (cell-free) qHTS assay (AID 1645842; active means well fitted curve in the direction sought with a large enough effect in the repeat runs; an effect the other way counts as inactive or inconclusive; further: nearly all actives have a fitted effect of over 55% in size; further: potency means the concentration at half of the fitted maximal effect). The method in brief: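 Luminescence, after 20 min with luciferin detection reagent, reflected CYP2C9 turnover during a 1 h NADPH-driven reaction at 37C. Enzyme-substrate mix contained 0.4% bovine serum albumin and was preincubated with compound 10 min at room temperature.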
Chain of Cytochrome P450 2C9 (Homo sapiens) (P11712 whole entry, looked up): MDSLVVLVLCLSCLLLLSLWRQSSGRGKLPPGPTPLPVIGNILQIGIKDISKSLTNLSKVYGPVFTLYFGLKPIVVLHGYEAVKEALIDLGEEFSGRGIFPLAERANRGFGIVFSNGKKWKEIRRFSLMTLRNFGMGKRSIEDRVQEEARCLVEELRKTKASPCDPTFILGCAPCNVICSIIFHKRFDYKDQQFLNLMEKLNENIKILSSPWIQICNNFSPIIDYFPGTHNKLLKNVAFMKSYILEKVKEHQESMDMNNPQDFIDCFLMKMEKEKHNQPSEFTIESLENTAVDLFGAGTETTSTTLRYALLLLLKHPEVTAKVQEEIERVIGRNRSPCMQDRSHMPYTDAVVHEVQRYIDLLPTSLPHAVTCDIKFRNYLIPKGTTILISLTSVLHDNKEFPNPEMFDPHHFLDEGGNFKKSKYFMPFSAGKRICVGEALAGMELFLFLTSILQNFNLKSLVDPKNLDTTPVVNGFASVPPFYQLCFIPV
In general terms: In qHTS, concentration-response curves come from the screen itself.

The target of assay [2] is Cytochrome P450 2D6 (Homo sapiens) (UniProt P10635). The assay can be described thus: Cytochrome P450 family 2 subfamily D member 6 (CYP2D6) small molecule antagonists: luciferase biochemical (cell-free) qHTS assay (AID 1645840; active means well fitted curve in the direction sought with a large enough effect in the repeat runs; an effect the other way counts as inactive or inconclusive; further: series mostly up to about 57 µM; on the % scale 0 is the no-effect control and ±100 the full control effect; nearly all actives have a fitted effect of over 55% in size). The method in brief:
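P450-Glo luminescent screen: recombinant CYP2D6 enzyme–proluciferin substrate mix preincubated with compound 10 min at room temperature, then NADPH regeneration added for 1 h at room temperature. Detection reagent added for 20 min; luciferin light read as relative luminescence units.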

The nature of assay [3]: Viability counterscreen for antagonist of constitutive androstane receptor (CAR) against the NCATS DSHEA and TCM libraries (AID 1794837).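 Further: compound exposure lasted 24 h before viability reading; 0% is about no effect.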 The method in brief:
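HepG2-CYP2B6-hCAR cells (2,500/well) were allowed to attach for 5 h, then exposed to compounds with 48 uM CITCO for 24 h at 37C. Viability was read by CellTiter-Fluor fluorescence after 1 h.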

Assay [4] is described as follows: Viability counterscreen for agonist of constitutive androstane receptor (CAR) against the NCATS DSHEA and TCM libraries (AID 1794838). Further: 0% is about no effect. In outline: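 HepG2-CYP2B6-hCAR cells (2,500/well) attached 5 h, then got compounds plus 0.75 uM PK11195 final. After 24 h at 37C, viability read by CellTiter-Fluor fluorescence (Ex/Em 405/540 nm).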
(In general: A counterscreen serves to expose hits that act by an unwanted route or on another target.)

The target of assay [5] is Nuclear receptor subfamily 1 group I member 3 (Homo sapiens) (UniProt Q14994). The assay can be described thus: Primary qHTS for agonist of constitutive androstane receptor (CAR) against the NCATS DSHEA and TCM libraries (AID 1794839).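 Further: HepG2 cells expressing human CAR with a CYP2B6 reporter plus PK11195 antagonist; 0% is about no effect.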 The method in brief: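 HepG2-CYP2B6-hCAR cells (2,500/well) were attached for 5 h, then treated for 24 h at 37 °C with compounds plus 0.75 µM PK11195. Luciferase luminescence (ONE-Glo) was read, with CellTiter-Fluor viability (Ex/Em 405/540 nm).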
Chain of Nuclear receptor subfamily 1 group I member 3 (Homo sapiens) (Q14994 whole entry, looked up): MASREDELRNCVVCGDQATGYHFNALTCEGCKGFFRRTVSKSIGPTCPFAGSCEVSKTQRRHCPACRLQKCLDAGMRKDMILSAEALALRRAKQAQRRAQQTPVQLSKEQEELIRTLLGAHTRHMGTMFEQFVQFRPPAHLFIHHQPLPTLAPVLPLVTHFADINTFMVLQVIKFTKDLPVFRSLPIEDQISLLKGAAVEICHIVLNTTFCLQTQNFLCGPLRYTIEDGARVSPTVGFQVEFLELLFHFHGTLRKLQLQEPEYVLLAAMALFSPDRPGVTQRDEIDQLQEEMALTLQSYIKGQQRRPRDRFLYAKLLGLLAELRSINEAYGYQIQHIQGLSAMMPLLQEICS

A short description of assay [6]: HepG2 viability counterscreen (readout 2: ATP content) against the NCATS DSHEA and TCM libraries (AID 1794840).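 Further: HepG2 cells exposed to substances for about 24 h; 0% is about no effect.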 In outline:
(§1)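 HepG2 cells (1,000 cells/well) attached ~4 h, then treated ~24 h at 37C with substances. Protease activity read by GF-AFC (25 uM final, 30 min, Ex/Em 380/510 nm); ATP content then by CellTiter-Glo luminescence.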

Assay [7] in a line: HepG2 viability counterscreen (readout 1: protease activity) against the NCATS DSHEA and TCM libraries (AID 1794841).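 Further: cells exposed to compounds for about 24 h before the protease read; 0% is about no effect.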 In outline:
as §1

The target of assay [8] is Cytochrome P450 3A4 (Homo sapiens) (UniProt P08684). In words: qHTS for inhibitors of CYP3A4 against the NCATS DSHEA and TCM libraries (AID 1919971).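 Further: on the % scale 0 is the no-effect control and ±100 the full control effect; inhibition lowers luminescence from luciferin made by CYP3A4.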 In outline: (§2)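 Read-out is luminescence after P450-Glo detection (30 min, RT). Before that: 15 min compound–enzyme preincubation, then 30-45 min reaction with 1x NADPH regeneration solution, substrate concentration isoform-specific.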

The target of assay [9] is Cytochrome P450 2D6 (Homo sapiens) (UniProt P10635). In words: qHTS for inhibitors of CYP2D6 against the NCATS DSHEA and TCM libraries (AID 1919972). Further: on the % scale 0 is the no-effect control and ±100 the full control effect. The method in brief:
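Luminescent P450-Glo read-out of CYP2D6 turnover of a luciferin substrate after NADPH-driven reaction of 30-45 min at room temperature. Compounds were first preincubated 15 min with enzyme at titrated concentrations; quinidine was the intraplate control.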

The target of assay [10] is Cytochrome P450 2C9 (Homo sapiens) (UniProt P11712). The assay can be described thus: qHTS for inhibitors of CYP2C9 against the NCATS DSHEA and TCM libraries (AID 1919973).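 Further: luminogenic pro-luciferin CYP2C9 substrate turned into luciferin with NADPH regeneration; series mostly up to about 34 µM; on the % scale 0 is the no-effect control and ±100 the full control effect.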 In outline: as §2
In assay [11] the target is Cytochrome P450 2C19 (Homo sapiens) (UniProt P33261). In words: qHTS for inhibitors of CYP2C19 against the NCATS DSHEA and TCM libraries (AID 1919974).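 Further: luminescence from luciferin released by CYP2C19 oxidation of a pro-luciferin substrate; on the % scale 0 is the no-effect control and ±100 the full control effect.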 In outline:
as §2

The nature of assay [12]: KB-3-1 P-gp reporter qHTS against the NCATS DSHEA and TCM libraries (AID 1919975). Further: 0% is about no effect. In outline:
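Parental KB-3-1 human cervical adenocarcinoma cells (500 cells/well, DMEM + 10% FBS) were treated with substances for ~72 h at 37C; viability was read by CellTiter-Glo luminescence.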

Assay [13] concerns the target Cytochrome P450 1A2 (Homo sapiens) (UniProt P05177). The assay can be described thus: qHTS for inhibitors of CYPIA2 against the NCATS DSHEA and TCM libraries (AID 1919976).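 Further: light from luciferin formed by CYP1A2 from a pro-luciferin substrate; series mostly up to about 37 µM; on the % scale 0 is the no-effect control and ±100 the full control effect.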 The method in brief:
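CYP1A2 + luciferin substrate, 100 mM KPO4-type buffer; cmpd 15 min RT; 1x NADPH regen, 30-45 min RT dark; detection reagent 30 min RT; luminescence. Minus-enzyme wells as background; furafylline intraplate control.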

Assay [14] in a line: qHTS Counterscreen for compound interference against the NCATS DSHEA and TCM libraries (AID 1919978). Further: % of control where 0% means no effect. Conditions: firefly luciferase detection reagent interference, luminescence. In outline:
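D-luciferin (1 uM final) or 100 mM potassium phosphate buffer alone was preincubated 15 min at RT with compounds (19.5 nM to 39.8 uM final). Luciferin detection reagent was then added and luminescence read after 30 min at RT.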

The nature of assay [15]: Dual reporter qHTS for agonist of Pregnane X Receptor (hPXR) against the NCATS DSHEA and TCM libraries: Fluorescence readout (AID 1920058). Further: 0% is about no effect. In outline:
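HepG2 hPXR-Luc, 2000 cells/well, 5 h attach; cpds ~24 h, 37 °C/5% CO2; CellTiter-Fluor 1 h; fluor. Ex/Em 405/540 nm = viability.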

Assay [16] addresses Nuclear receptor subfamily 1 group I member 2 (Homo sapiens) (UniProt O75469). In words: Dual reporter qHTS for agonist of Pregnane X Receptor (hPXR) against the NCATS DSHEA and TCM libraries: Luminescence readout (AID 1920059). Further: 0% is about no effect. In outline:
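hPXR-Luc HepG2 cells, 2000/well in 5% charcoal-stripped FBS medium, attached 5 h, then exposed 24 h at 37C to compounds. Viability by CellTiter-Fluor, then luciferase luminescence with ONE-Glo.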

Assay [17] has the same target. The assay can be described thus: Dual reporter qHTS for antagonist of Pregnane X Receptor (hPXR) against the NCATS DSHEA and TCM libraries: Luminescence Readout (AID 1920060).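 Further: HepG2 cells carrying hPXR luciferase reporter stimulated with rifampicin at 2 µM; 0% is about no effect.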 In outline:
(§3)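 hPXR-Luc HepG2 cells exposed 24 h at 37 C to compounds with 2 uM rifampicin in antagonist mode; luciferase luminescence measured by ONE-Glo, with CellTiter-Fluor viability read beforehand.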

Assay [18] can be described thus: Dual reporter qHTS for antagonist of Pregnane X Receptor (hPXR) against the NCATS DSHEA and TCM libraries: Fluorescence Readout (AID 1920061). Further: 0% is about no effect. In outline: as §3
Assay [19] has as its target Glutathione peroxidase 1 (Homo sapiens) (UniProt P07203). The assay can be described thus: Primary qHTS Assay for Inhibitors of Recombinant Selenoprotein Glutathione Peroxidase 1 (GPX1) (AID 1845191). Further: nearly all actives have a fitted effect of over 65% in size. In outline:
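GR-coupled assay: compounds preincubated 30 min at room temperature with GPX1, then reaction started with CHP; final 10 nM GPX1, 1 mM GSH, 0.5 mM CHP, 0.5 mM NADPH, 100 nM GR, 0.01% BSA, pH 7.5 Tris buffer. NADPH fluorescence (340/450 nm) read at 0 and 15 min.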

Assay [20] concerns the target Phospholipid hydroperoxide glutathione peroxidase GPX4 (Homo sapiens) (UniProt P36969). The assay can be described thus: Primary qHTS Assay for Inhibitors of Recombinant Selenoprotein Glutathione Peroxidase 4 (GPX4) (AID 1845192). Further: series mostly up to about 50 µM; on the % scale 0 is the no-effect control and ±100 the full control effect; nearly all actives have a fitted effect of over 65% in size. The method in brief:
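GR-coupled assay: recombinant GPX4 preincubated 30 min with compound at room temperature; final 200 nM GPX4, 1 mM GSH, 0.5 mM cumene hydroperoxide, 0.5 mM NADPH, 100 nM GR, 0.01% BSA, pH 7.5 Tris. NADPH fluorescence (340/450 nm) read at 0 and 15 min.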

Assay [21] deals with Rap guanine nucleotide exchange factor 3 (Homo sapiens) (UniProt O95398). In words: Confirmatory qHTS for antagonist of cAMP-regulated guanine nucleotide exchange factor 3 (EPAC1) (AID 1645880). Further: potency means the concentration at half of the fitted maximal effect; nearly all actives have a fitted effect of over 55% in size. The method in brief: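 Nucleotide exchange uses 100 nM EPAC1, 250 nM RAP1B-BODIPY-GDP and 50 uM GDP, with compounds in a concentration-titration series. After 5 min at room temperature, fluorescence (480 nm ex/540 nm em) is read every 5 min for 30 min. Data are normalized to control ATA and DMSO.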
Chain of Rap guanine nucleotide exchange factor 3 (Homo sapiens) (O95398 whole entry, looked up): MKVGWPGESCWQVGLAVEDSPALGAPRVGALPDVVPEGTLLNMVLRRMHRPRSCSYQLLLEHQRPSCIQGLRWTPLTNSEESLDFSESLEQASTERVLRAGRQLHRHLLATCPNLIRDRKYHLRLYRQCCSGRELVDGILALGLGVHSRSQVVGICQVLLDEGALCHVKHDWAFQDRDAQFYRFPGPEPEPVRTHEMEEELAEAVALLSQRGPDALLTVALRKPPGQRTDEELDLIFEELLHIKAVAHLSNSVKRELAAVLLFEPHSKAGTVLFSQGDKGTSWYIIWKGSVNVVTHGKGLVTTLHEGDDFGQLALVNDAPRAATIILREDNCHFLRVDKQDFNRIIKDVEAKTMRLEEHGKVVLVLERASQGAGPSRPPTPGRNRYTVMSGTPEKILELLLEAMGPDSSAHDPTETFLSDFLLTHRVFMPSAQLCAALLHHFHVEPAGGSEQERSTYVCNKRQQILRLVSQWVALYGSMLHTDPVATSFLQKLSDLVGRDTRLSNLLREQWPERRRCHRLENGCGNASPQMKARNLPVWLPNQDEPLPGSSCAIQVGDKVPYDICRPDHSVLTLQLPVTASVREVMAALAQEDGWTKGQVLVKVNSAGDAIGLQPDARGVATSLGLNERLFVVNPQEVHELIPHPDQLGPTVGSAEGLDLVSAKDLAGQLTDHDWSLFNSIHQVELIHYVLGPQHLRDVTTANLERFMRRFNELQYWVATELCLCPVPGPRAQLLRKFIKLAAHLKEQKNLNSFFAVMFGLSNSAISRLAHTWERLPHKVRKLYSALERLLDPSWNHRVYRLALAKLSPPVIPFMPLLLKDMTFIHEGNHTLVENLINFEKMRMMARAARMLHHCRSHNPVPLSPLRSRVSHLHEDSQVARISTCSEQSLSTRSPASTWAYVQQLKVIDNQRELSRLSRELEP

Assay [22] shares this target. The assay can be described thus: Confirmatory qHTS for agonist of cAMP-regulated guanine nucleotide exchange factor 3 (EPAC1) (AID 1645881).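 Further: EPAC1 catalysed release of BODIPY-GDP from Rap1B seen as fluorescence loss; 100% = effect of cAMP agonist control; nearly all actives have a fitted effect of over 75% in size.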
Assay [23] has as its target Rap guanine nucleotide exchange factor 4 (Homo sapiens) (UniProt Q8WZA2). The assay can be described thus: Confirmatory qHTS for agonist of cAMP-regulated guanine nucleotide exchange factor 4 (EPAC2) (AID 1645884).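 Further: nucleotide exchange releases bodipy-GDP from Rap1 and this lowers its fluorescence; on the % scale 0 is the no-effect control and ±100 the full control effect; nearly all actives have a fitted effect of over 65% in size.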
Assay [24] shares this target. In words: Confirmatory qHTS for antagonist of cAMP-regulated guanine nucleotide exchange factor 4 (EPAC2) (AID 1645885). Further: on the % scale 0 is the no-effect control and ±100 the full control effect; nearly all actives have a fitted effect of over 25% in size.
In assay [25] the target is Rap guanine nucleotide exchange factor 3 (Homo sapiens) (UniProt O95398). In words: Counterscreen qHTS for antagonist of cAMP-regulated guanine nucleotide exchange factor 3 (EPAC1) (AID 1645888).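 Further: fluorescence loss as bound BODIPY-GDP is released from Rap1B; % of control where 0% means no effect.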 The method in brief:
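Rap1B–BODIPY-GDP (250 nM) with 50 uM GDP; compounds pin-transferred to 9.74 nM–152 uM final (activator) or from 7.32 nM upwards (inhibitor). Fluorescence Ex/Em 480/540 nm read at 5 and 30 min, then after adding cAMP or buffer, at room temperature.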

Unmarked numbers belong to inactive results. Records with an inconclusive call do not appear. Calls of active or inactive are those of the source. Unless noted, the call rests on the fitted dose curve; in most records, active means well fitted curve in the direction sought with a large enough effect; inconclusive means small, poorly fitted or top-dose-only effect, or another doubt; inactive means no such curve, though single readings can be large; an effect the other way counts as inactive or inconclusive.

Chain of Glutathione peroxidase 1 (Homo sapiens) (P07203 whole entry, looked up): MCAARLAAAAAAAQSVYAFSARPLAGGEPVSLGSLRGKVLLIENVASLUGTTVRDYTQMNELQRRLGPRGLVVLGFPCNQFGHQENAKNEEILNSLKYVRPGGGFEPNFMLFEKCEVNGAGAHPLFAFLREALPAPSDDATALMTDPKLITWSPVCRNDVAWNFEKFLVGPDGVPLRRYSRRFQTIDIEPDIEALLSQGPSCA
Chain of Nuclear receptor subfamily 1 group I member 2 (Homo sapiens) (O75469 whole entry, looked up): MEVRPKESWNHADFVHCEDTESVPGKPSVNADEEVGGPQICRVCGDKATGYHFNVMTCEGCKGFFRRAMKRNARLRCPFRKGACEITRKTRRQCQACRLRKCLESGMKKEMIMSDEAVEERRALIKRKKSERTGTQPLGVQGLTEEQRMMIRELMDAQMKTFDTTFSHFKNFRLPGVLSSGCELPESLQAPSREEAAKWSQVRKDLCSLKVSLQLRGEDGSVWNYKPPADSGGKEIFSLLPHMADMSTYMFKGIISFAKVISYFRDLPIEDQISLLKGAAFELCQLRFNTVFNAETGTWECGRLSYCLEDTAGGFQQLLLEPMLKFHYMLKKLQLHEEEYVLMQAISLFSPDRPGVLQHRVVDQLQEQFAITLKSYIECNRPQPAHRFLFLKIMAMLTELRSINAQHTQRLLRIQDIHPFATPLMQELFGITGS
Chain of Phospholipid hydroperoxide glutathione peroxidase GPX4 (Homo sapiens) (P36969 whole entry, looked up): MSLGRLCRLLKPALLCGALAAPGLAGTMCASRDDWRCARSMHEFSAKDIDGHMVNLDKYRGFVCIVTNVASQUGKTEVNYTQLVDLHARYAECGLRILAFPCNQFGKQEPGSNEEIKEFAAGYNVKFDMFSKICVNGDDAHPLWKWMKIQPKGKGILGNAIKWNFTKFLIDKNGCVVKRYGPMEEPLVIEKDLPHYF
Chain of Cytochrome P450 2D6 (Homo sapiens) (P10635 whole entry, looked up): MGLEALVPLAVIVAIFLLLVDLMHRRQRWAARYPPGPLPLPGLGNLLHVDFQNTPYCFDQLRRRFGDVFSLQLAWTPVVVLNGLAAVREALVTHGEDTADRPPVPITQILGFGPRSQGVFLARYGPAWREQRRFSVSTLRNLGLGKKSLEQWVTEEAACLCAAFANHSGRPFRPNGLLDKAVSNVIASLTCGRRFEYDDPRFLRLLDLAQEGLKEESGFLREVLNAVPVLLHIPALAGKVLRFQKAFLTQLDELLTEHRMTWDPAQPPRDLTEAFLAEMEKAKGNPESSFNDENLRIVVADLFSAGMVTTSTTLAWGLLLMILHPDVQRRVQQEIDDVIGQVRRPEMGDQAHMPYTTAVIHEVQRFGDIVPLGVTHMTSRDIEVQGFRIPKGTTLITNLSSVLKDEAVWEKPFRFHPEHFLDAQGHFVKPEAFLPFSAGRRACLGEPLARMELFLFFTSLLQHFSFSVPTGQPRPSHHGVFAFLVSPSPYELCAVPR
Chain of Cytochrome P450 1A2 (Homo sapiens) (P05177 whole entry, looked up): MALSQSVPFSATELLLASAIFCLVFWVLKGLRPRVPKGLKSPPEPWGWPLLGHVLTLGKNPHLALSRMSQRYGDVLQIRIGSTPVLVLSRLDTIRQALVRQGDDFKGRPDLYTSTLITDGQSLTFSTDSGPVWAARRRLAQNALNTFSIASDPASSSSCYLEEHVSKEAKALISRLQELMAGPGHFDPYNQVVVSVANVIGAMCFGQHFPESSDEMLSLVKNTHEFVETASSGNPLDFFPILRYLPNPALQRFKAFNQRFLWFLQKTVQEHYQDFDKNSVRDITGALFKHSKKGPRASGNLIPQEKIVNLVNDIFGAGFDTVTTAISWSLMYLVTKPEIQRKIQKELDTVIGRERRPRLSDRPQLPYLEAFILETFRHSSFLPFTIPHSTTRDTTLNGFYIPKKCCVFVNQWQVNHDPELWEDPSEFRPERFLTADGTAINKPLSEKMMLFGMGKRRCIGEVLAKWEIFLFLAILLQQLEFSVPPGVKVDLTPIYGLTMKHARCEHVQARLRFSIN
Chain of Rap guanine nucleotide exchange factor 4 (Homo sapiens) (Q8WZA2 whole entry, looked up): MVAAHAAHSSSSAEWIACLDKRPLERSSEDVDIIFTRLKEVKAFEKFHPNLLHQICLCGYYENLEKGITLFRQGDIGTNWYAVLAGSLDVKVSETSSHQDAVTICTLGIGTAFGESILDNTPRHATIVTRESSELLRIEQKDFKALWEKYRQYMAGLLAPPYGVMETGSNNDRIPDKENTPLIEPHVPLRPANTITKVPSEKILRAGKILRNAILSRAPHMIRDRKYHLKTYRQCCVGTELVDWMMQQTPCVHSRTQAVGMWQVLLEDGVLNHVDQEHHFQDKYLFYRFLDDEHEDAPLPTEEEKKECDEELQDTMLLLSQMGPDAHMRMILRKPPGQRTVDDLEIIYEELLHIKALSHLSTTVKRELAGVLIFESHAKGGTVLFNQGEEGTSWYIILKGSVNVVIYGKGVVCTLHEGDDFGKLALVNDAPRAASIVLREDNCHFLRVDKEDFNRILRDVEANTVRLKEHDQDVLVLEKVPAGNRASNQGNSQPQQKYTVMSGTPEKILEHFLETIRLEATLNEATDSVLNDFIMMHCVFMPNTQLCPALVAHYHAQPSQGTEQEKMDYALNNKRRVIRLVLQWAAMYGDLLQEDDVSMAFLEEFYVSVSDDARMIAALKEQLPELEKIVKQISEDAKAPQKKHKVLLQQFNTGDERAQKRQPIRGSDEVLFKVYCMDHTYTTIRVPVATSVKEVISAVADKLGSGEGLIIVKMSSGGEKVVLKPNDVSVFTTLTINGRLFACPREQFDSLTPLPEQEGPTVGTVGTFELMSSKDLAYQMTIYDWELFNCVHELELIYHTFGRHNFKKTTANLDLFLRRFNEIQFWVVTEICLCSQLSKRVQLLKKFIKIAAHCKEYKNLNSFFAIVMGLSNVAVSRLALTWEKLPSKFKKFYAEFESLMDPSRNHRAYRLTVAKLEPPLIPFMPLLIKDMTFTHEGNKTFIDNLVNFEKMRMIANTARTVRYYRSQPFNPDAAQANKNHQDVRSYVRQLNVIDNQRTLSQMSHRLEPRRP

In the case of `COc1ccccc1NC(=O)Cc1c(C(=O)O)[nH]c2ccc(Cl)cc12`, the Potency entry in [1] was “inactive”.
Consider `CCC(/C=C/[C@@H](C)[C@H]1CCC2C3CC=C4C[C@@H](O)CC[C@]4(C)C3CC[C@@]21C)C(C)C` (some centres not stated), for which the Potency result in [2] and in [1] was “inactive” in each case. In addition, the compound was classed as inactive in [3], in assay [4], in assay [5], in assay [6], in assay [7] and in [8]. Besides, the outcome in [9], in assay [10], in [11], in assay [12], in assay [13] and in assay [15] was inactive. Further, the compound was called inactive in assay [16], in assay [17] and in [18]. Besides, the max response in assay [14] was 3.05%.
With `Cc1cc(C)c(Cn2c3ccccc3c3cnn(CC(=O)NCc4ccccn4)c(=O)c32)c(C)c1`, the Potency in assay [1] is 10.7 µM (active).
In the case of `CC(C)[C@H](N)C(=O)O`, the Potency entry in assay [2], in assay [1], in assay [19] and in [20] was “inactive” each time.
For `CN[C@@H]1[C@@H](O)[C@@H](O[C@@H]2[C@@H](O)[C@H](O[C@H]3O[C@H]([C@@H](C)NC)CC[C@H]3N)[C@@H](N)C[C@H]2N)OC[C@]1(C)O`, the Potency result in assay [2] and in [19] was “inactive” in each case.
As to `Cc1cc(Cl)ccc1NC(=O)Cn1nc(C)c2c(C)n(-c3ccccc3)nc2c1=O`, the Potency result in [2], in assay [22], in [23], in assay [24] and in assay [25] was “inactive” throughout. In [21], the Potency is 84.9 µM (active).
With `CCC=CCC=CCC=CCCCCCCCC(=O)O`, the Potency entry in [2], in assay [19] and in [20] was “inactive” throughout.
Turning to `Cc1nc2c3ccccc3nc(NNC(=O)CCC(=O)N3CCN(c4cccc(Cl)c4)CC3)n2n1`, the Potency in [1] was 12 µM (active).
Regarding `C=C(C)[C@H]1CC=C(C)CC1`, the Potency entry in assay [2] and in assay [1] was “inactive” in each case. For the same compound, the result in [3], in [4], in assay [5], in assay [6], in assay [7] and in [8] was inactive. Further, the outcome in [9], in assay [10], in [11], in assay [12], in assay [13] and in assay [15] was inactive. Moreover, the outcome in assay [16], in assay [17] and in assay [18] was inactive. Besides, in assay [14], the max response is -0.263%.
Regarding `CCn1c(N)c(C(=O)NC)c(=O)c2ccc(C#C[C@@](C)(O)COC)nc21`, the Potency entry in assay [2], in [19] and in assay [20] was “inactive” in each case.
